For orientation: inhibition means the change of the read-out against control, counted positive when it falls.

About 790 (0.42%) of roughly 190,000 compounds were called active. Only a selection was taken, and actives are over-represented in it overall. Values without a mark were called inactive.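 The calls were made as follows: active = inhibition above a set limit, the median over all tested compounds plus 3 SD (cut at about 9.5% in these data); inconclusive = no clear call, values can overlap the other calls; inactive = the rest.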

The assay has as its system HMG-CoA reductase (Enterococcus faecalis, mvaE). Put plainly: class II HMG-CoA reductase enzyme inhibition – biochemical, Enterococcus faecalis, primary screen (AID 1066).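 Also: enzyme runs in reverse so mevalonate oxidation gives rising NADPH absorbance; 0% = complete reaction with DMSO and 100% = background rate lacking mevalonate.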 As to conditions: purified E. faecalis HMGR, NADPH absorbance 340 nm kinetic; at 10 µM; stronger effect = higher value.
Consider `COc1ccc(CCn2c(O)c(C=NCCCn3ccnc3)c(=O)[nH]c2=O)cc1OC`, for which the inhibition was 13.7% (active). The result for `CN(C)c1nc(N(C)C)nc(N(C#N)CCCl)n1` reads -6.92%.

For `CN(C)CCCN=Cc1c(O)n(Cc2ccco2)c(=O)[nH]c1=O`, the inhibition was 6.16%. `O=C(O)CCn1cc(C=C2C(=O)NC(=S)NC2=O)c(-c2cccc(Br)c2)n1`: the inhibition is 1.54%. With `COc1ccc(CCn2c(O)c(C=NC3CC3)c(=O)[nH]c2=O)cc1OC`, the inhibition was -3.24%.

For the origin of these results see PubChem BioAssay AID1066 (SRMLSC, 2008).
